Compound activity (PubChem)
The list is not random: actives were taken first. Their share in the collection is about 19%.
Pf growth 96h: Primary qHTS for delayed death inhibitors of the malarial parasite plastid, 96 hour incubation | P. falciparum luciferase reporter growth, 96 h | actives 6.9% (n = 320,000) | Potency, µM (top dose mostly 28.7 µM), for inactives: at the highest dose activity change, negative = inhibition, usual class: inhibitors; further: potency means the concentration at half of the fitted maximal effect; on the % scale 0 is the no-effect control and ±100 the full control effect
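Delayed-death screen, second-generation endpoint: infected erythrocytes, 2% hematocrit, 0.05% parasitemia final; 96 hours at 37 C, 5% CO2; luciferase detection reagent; luminescence decrease equals reduced growth.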
SARS PLP yeast: qHTS of Yeast-based Assay for SARS-CoV PLP; S. cerevisiae expressing SARS-CoV PLpro, growth rescue; Potency, µM (highest dose often 32.9 µM), without a hit: at the highest dose activity, positive = growth rescue, most hits filed as activators; actives 0.19% (n = 330,000); calls by dose curve; further: potency means the concentration at half of the fitted maximal effect; 0% is about no effect; nearly all actives have a fitted effect of over 55% in size
Shiga inhibitor: A qHTS for Small Molecule Inhibitors of Shiga Toxin | actives 9.2% (n = 290,000) | inhibition, % at 38.7 µM | Vero cells, Shiga toxin protein synthesis inhibition reporter | AID 2315, 2010; in the data active means inhibition mostly above about 28%, no sharp cut-off; inactive means mostly below about 43%; further: 0% is about no effect
AMA1 RON2 block: qHTS for Inhibitors of AMA1-RON; Towards Development of Antimalarial Drug Lead: Primary Screen; Potency, µM (highest dose often 58.2 µM), for the others: top-dose activity change, negative = inhibition, usual class: inhibitors; Plasmodium falciparum AMA1 (3D7) - RON2 peptide interaction; actives 0.2% (n = 360,000); AlphaScreen AMA1-biotinylated RON2 peptide binding;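 further: potency means the concentration at half of the fitted maximal effect; 0% = vehicle wells and -100% = peptide control; nearly all actives have a fitted effect of over 45% in size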
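AMA1 (3D7) with his tag at 25 nM final met compounds first, then biotinylated RON2 peptide at 25 nM; detection used donor plus acceptor beads, 10 µg/mL apiece, read by AlphaScreen after 30 min at room temperature.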
CHX counter: Cycloheximide Counterscreen for Small Molecule Inhibitors of Shiga Toxin. cell reporter, cycloheximide protein synthesis inhibition counterscreen. max response, %. actives 12% (n = 300,000); in the data active means max response mostly above about 13%, no sharp cut-off; inactive means mostly below about 14%; further: read at 38.3 µM for the half of the compounds with a filed dose; 0% is about no effect
Pf growth 48h: Primary qHTS for delayed death inhibitors of the malarial parasite plastid, 48 hour incubation; P. falciparum luciferase growth in erythrocytes, 48 h; Potency, µM (highest dose often 28.7 µM), for inactives: at the top dose activity change, negative = inhibition, usual class: inhibitors; actives 5.9% (n = 310,000); AID 504832, 2011; further: potency means the concentration at half of the fitted maximal effect; on the % scale 0 is the no-effect control and ±100 the full control effect
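Read-out is firefly luciferase luminescence from an integrated reporter in P. falciparum, so falling signal marks reduced parasite growth. Infected erythrocytes were at 2% hematocrit and 0.1% parasitemia (final) in Albumax-supplemented RPMI 1640.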
The depositor's hits bear a star; u = inconclusive; x = no result shown; + = active, no number; [ ] = another dose, or the depositor's remark. Unless noted, the call rests on the fitted dose curve; in most records, active means well fitted curve in the direction sought with a large enough effect; inconclusive means small, poorly fitted or top-dose-only effect, or another doubt; inactive means no such curve, though single readings can be large; an effect the other way counts as inactive or inconclusive.

SMILES	Pf growth 96h	SARS PLP yeast	Shiga inhibitor	AMA1 RON2 block	CHX counter	Pf growth 48h
CC(C)(C)NC(=O)COc1ccc(CNCCc2ccccc2)cc1	24%	-2%	-8	1%	-3	u
COC(=O)c1ccc(COC(=O)Cc2n[nH]c(=O)c3ccccc23)cc1	0%	-4%	27	-13%	27*	0%
Cc1cc(C)c(C(=O)C2OC(=O)C(C)(C)C(=O)C2(C)C)c(C)c1 (centres undefined)	88%	-6%	-6	-1%	-1	x
Cc1ccc(C(=O)NC2CCCCCCC2)cc1S(=O)(=O)N1CCOCC1	9.3µM*	-2%	x	6%	x	u
COc1ccc(CNC(=O)COC(=O)c2cccn2C)cc1	x	3%	x	-16%	x	x
COc1cc(OC)c2c(c1C(CCN1CCOCC1)c1ccc(N(C)C)cc1)OC(=O)CC2c1ccc(N(C)C)cc1 (centres undefined)	u	4%	-8	14µM*	2	10µM*
COc1ccc(CNc2ccc3c(c2)nc(C)n3C)cc1	x	-5%	60*	u	25*	x
CN(C)CCCNC(=O)c1ccccc1Oc1ccccc1	-17%	1%	12	21%	8	-4%
CC1(C)OC(c2ccccc2)=C/C(=C/C=C2C(=O)NC(=O)NC2=O)O1	212%	-5%	20	1%	5	24%
Cc1cccc(-n2c(C)cc(C=C(C#N)C#N)c2C)c1	u	7%	-11	-10%[11.6 µM]	7	-6%
CCC(C)Sc1nc2ccccc2n1CC(=O)O (centres undefined)	-3%	7%	-1	-3%	1	x
CN(C)/C=N/c1nc2ccc3c(c2s1)CCCC3	u	0%	87*	-5%	36*	129%
CC(C)OCCCNC(=O)Cn1ccc2cc(S(=O)(=O)N3CCCCC3)ccc21	-19%	2%	-4	16%	1	u
CC(C)CNC(=S)Nc1ccc(S(N)(=O)=O)cc1	-7%	6%	10	6%	-4	2%
C=CCCCN(Cc1ccccc1)S(=O)(=O)c1ccccc1Br	-20%	-7%	-11	65%	4	u
Cc1cccc(-c2cc3nc4c(c(N5CCC6(CC5)OCCO6)n3n2)CCCC4)c1	x	x	x	-1%	x	x
CCOc1ccc2nc(NC(=O)CSc3nc4c(c(=O)n(C)c(=O)n4C)n3C(C)C)sc2c1	12µM*	-4%	-21	2%	-2	0%
CCCCc1ccc(NC2=NCC(=O)N2CCc2ccccc2)cc1	u	-1%	-10	12%	-1	u
O=C(NCC1CCOCC1)C1Cc2c(-c3ccccc3Oc3ccccc3)ccnc2O1 (centres undefined)	x	x	x	23%	x	x
CCc1cccc(C)c1NC(=S)NCc1ccc2[nH]c(C)cc2c1	10µM*	u	-2	32%	-3	13µM*
Cc1ccc(C(=O)Nc2cccc(O)c2)cc1S(=O)(=O)N1CCCCCC1	-7%	2%	61*	14%	54*	6%
COc1ccc(-c2cc(C(=O)N3CCCCCC3)c3ccccc3n2)cc1OC	x	x	x	47%	x	x
Cc1ccccc1OCC(=O)N/N=C/C=C/c1ccccc1	u	-5%	10	71%	-3	0%
CCOc1ccc(-c2nnc(SCC(=O)N3CCNC3=O)o2)cc1	-5%	10%	x	1%	x	203%
Cc1ccc(CNC(=O)Nc2cccc(C)c2)cc1	-12%	0%	75*	12%	37*	140%
SMILES	Pf growth 96h	SARS PLP yeast	Shiga inhibitor	AMA1 RON2 block	CHX counter	Pf growth 48h
O=C(CC1C(=O)NCCN1Cc1cccc(Oc2ccccc2)c1)NCc1cccnc1 (centres undefined)	u	-1%	-3	8%	-3	2%
O=C(NC1CCCCCC1)c1cc(-c2ccccn2)nc2ccccc12	u	-1%	-12	12%	1	u
Cc1ccc(NC(=O)NCc2ccc3[nH]c(C)cc3c2)cc1	56%	0%	41*	-3%	45	-12%
COc1ccc(CC(=O)NCc2ccc3c(c2)cc(C)n3C)cc1OC	u	0%	-4	-7%	1	-10%
CC(C)Sc1nnc(-c2c[nH]c3ccccc23)n1C	-1%	-3%	121*	0%	50*	x
COc1ccc(CCNC(=O)c2nnn(-c3ccc4c(c3)OCCO4)c2N)cc1OC	0%	26%	151*	3%	70*	151%
COc1ccccc1NC(=O)Nc1ccccc1SC	42%	-1%	35	3%	1	-2%
CC1CCCC(C)N1S(=O)(=O)c1ccc(NC(=O)CCn2cnc3ccccc3c2=O)cc1 (centres undefined)	x	-13%	13	-7%	14	13µM*
N#CCSc1ncnc2ccccc12	-26%	0%	-4	5%	1	-13%
O=C(Nc1cnc2ccccc2c1)N1CCOCC1	13%	-2%	64*	9%	42*	120%
Cc1ccc(C(=O)Oc2cc(N)n(S(=O)(=O)c3ccc(C)cc3)n2)cc1	41%	-4%	1	4%	0	-3%
CCCCCCN(C(=O)CCCCCN1C(=O)NC(c2ccc(-c3ccccc3)cc2)C(C(=O)OCc2ccccc2)=C1C)C(C(=O)NCCCC)c1ccc(O)c(C(=O)OC)c1 (centres undefined)	2.1µM*	1%	-1	x	-1	2.1µM*
CCOC(=O)c1cc(-c2ccccc2)n(CCC(=O)N2CCN(c3ccccn3)CC2)c1C	13µM*	-17%	-10	-14%	-5	u
Cc1cc(S(=O)(=O)N2CCCC2)ccc1OCC(=O)NCc1ccccn1	-1%	-2%	-4	9%	-10	-11%
COc1ccccc1C(=O)NCC(=O)OCC(=O)Nc1ccc2[nH]c(=O)[nH]c2c1	13%	-1%	x	5%	x	-15%
CC1=CN2C(=N)/C(=C/c3ccc(Sc4ccc(C)cc4)o3)C(=O)N=C2S1	u	-11%	+	0%	23*	u
CCCN(CCC)CC(O)Cn1cc(/C=C/C(=O)c2ccccc2)c2ccccc21 (centres undefined)	-15%	-5%	42	-23%	-2	u
COC(=O)c1ccc(-c2ccc(/C=N/N3C(=O)C4C5C=CC(C6CC56)C4C3=O)o2)cc1 (centres undefined)	-26%	-10%	132*	-6%	75*	53%
Cc1sc2ncnc(N3CCC(C(=O)NNC(=O)c4ccccc4Cl)CC3)c2c1C	8.3µM*	3%	-12	37%	7	u
